Bioassay records (PubChem)
Shown are actives, neighbours in structure and some others; about 4.1% of the full set was active somewhere.
ssDAF12 agonist: S. stercoralis DAF-12 activation, primary screen | 1% of 370,000 active | AID 652126 | HEK293 ssDAF-12/GRIP1 lit1-tk-luc reporter, luminescence; % of 3 µM dafachronic acid response | activation, % at 6.8 µM;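 active = activation above the mean over all tested compounds plus 3 SD, cut at about 0.9% in these data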;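 also: 0% = DMSO-only wells and 100% = 3 µM delta7-dafachronic acid wells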
hgDAF12 agonist: agonists of H. glycines DAF-12 nuclear receptor; HEK293 GAL4-hgDAF12 UAS-luciferase reporter, agonist luminescence; normalized to butyrate control; activation, % at 6.8 µM; 1.8% of 370,000 active;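 active = activation above a cutoff set at the mean of all screened compounds plus 3 SD, cut at about 10% in these data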;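 also: 0% = DMSO wells and 100% = sodium butyrate wells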
hcDAF12 agonist: activators of H. contortus DAF-12 nuclear receptor; HEK293 hcDAF-12 lit1-tk-luc reporter, luminescence; 0% DMSO, 100% Δ7-dafachronic acid; activation, % at 6.8 µM; 1.4% of 370,000 active; AID 652067;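 active = activation above the mean of all tested compounds plus 3 SD, cut at about 5.5% in these data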;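 also: 100% = response to 3 µM Δ7-dafachronic acid high control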
PolyA inhibitor: blocks polyadenylation in yeast reporter cells | 0.02% of 300,000 active | activity score, % at 12 µM | S. cerevisiae SKY197-pL101 polyadenylation reporter, beta-gal luminescence; efflux-impaired pdr1/pdr3 knockout yeast; score 100 = 6 SD above DMSO;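 active = lowest replicate activity score at least 50, where 100 means six control SD above control mean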;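 also: yeast exposed to compound for 9 h at 30 °C; higher score means more reporter readthrough which indicates perturbed polyadenylation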
DAX1 inh-1: blocks DAX1 repression of SF-1 activated StAR promoter; AID 652010; inhibition, % at 6.8 µM; 1.1% of 370,000 active; HEK293T StAR-luciferase reporter, SF-1/DAX-1 repression relief;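 active = inhibition above the mean over all tested compounds plus 3 SD, cut at about 3.6% in these data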;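 also: 0% = DAX-1 cells with DMSO and 100% = cells lacking DAX-1 with DMSO; higher inhibition means more luminescence from relief of DAX-1 repression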
DAX1 inh-2: NR0B1 (DAX1) inhibition; HEK293 Gal4-DAX1 luciferase reporter, luminescence; 0.99% of 340,000 active; P51843; AID 504766; inhibition, % at 6.75 µM;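 active = inhibition above the mean over all tested compounds plus 3 SD, cut at about 4.2% in these data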;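 also: 0% = DAX1-transfected cells with DMSO and 100% = empty-vector control cells with DMSO; inhibition shows as a rise in luminescence from relieved DAX1 repression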
Target sequence (P51843 207-470 limits assumed): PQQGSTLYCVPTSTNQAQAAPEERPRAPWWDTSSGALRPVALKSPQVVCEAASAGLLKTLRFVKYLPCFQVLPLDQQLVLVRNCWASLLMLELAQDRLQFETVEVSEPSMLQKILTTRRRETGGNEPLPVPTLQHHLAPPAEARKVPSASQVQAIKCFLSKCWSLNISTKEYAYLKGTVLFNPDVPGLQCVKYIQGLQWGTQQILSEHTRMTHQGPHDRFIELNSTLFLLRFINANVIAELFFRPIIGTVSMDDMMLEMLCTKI
Starred values were filed as active, the others as inactive; nt = no result given; ! = not confirmed by another sample.

SMILES	ssDAF12 agonist	hgDAF12 agonist	hcDAF12 agonist	PolyA inhibitor	DAX1 inh-1	DAX1 inh-2
O=S(=O)(c1ccc(F)cc1)N1CCN(c2ccccn2)CC1	1.6*	0.9	3.5	3.5	-0.2	-0.2
CCCc1ccc(-c2cc(C(=O)NN3CCOCC3)c3ccccc3n2)cc1	-1.1	2.6	0.6	-4.8	-0.2	0.4
COCCNc1nc(Nc2ccc(C(=O)OC)cc2)c2sccc2n1	-1.5	-4.0	-3.3	nt	-3.2	nt
COC(=O)[C@H](CC(C)C)N1Cc2nnn(Cc3ccc(C)cc3)c2-c2cc(F)ccc2S1(=O)=O	-1.1	-1.7	-1.0	nt	-0.4	nt
CCOc1ccc(N(Cc2ccc(C(=O)O)cc2)S(=O)(=O)c2ccc(C)cc2)cc1	1.5*	1.7	1.6	-3.0	-0.8	0.8
Fc1ccc(-c2nc3c4ccccc4ccn3c2Cc2cccc(Cl)c2)cc1	0.7	4.3	5.9*	nt	1.9	nt
Cc1ccc2nc(-c3cccc(Cl)c3)c(Cc3ccccc3)n2c1	-0.2	11.9*	3.4	nt	4.2*	nt
Nc1ccc(-c2nc3cc(N)ccc3o2)cc1	-0.7	11.2*	4.2	0.4	2.2	0.8
COc1cccc(-c2noc(C3CCCN(C(=O)CC(C)(C)C)C3)n2)c1 (stereo not drawn)	-1.6	8.9	2.5	3.8	0.8	0.7
CCc1ccc(/C=N/Nc2nn[nH]n2)cc1	-0.9	5.6	-1.5	13.6	-0.8	-0.5
CC1CCC2(CC1)CCN(CCCOC(=O)Nc1cccc(F)c1)C2=O (stereo not drawn)	-1.8	3.3	-1.9	nt	-1.6	nt
Cc1ccc(C(=O)CCC(=O)Nc2ccccc2F)cc1	1.0*	3.0	1.2	21.4	0.5	3.0
O=C(Cc1noc2ccccc12)Nc1ccccn1	0.1	10.7*	2.0	3.3	0.6	3.8
CN1CCN(C(=S)c2ccc(-c3cccc([N+](=O)[O-])c3)o2)CC1	-0.6	9.8	6.5*	4.2	1.6	7.9*
Cc1cc(NC(=O)CSCC(=O)Nc2nc3ccccc3[nH]2)no1	0.6	2.9	5.8*	7.4	2.6	0.6
CCc1ccc(-c2nc(SCC(=O)NC3CCS(=O)(=O)C3)n[nH]2)cc1 (stereo not drawn)	0.5	0.1	0.6	7.3	3.6*	2.8
Cc1ccc(NC(=O)NNC(=O)c2cccs2)cc1	-0.7	6.9	5.8*	5.0	0.7	0.2
CCCCCn1c(=O)[nH]c2cc(C(=O)NC3CCN(Cc4ccccc4)CC3)ccc2c1=O	-1.5	-2.5	-0.9	10.0	0.3	6.5*
O=C(NCc1ccccc1)[C@@H]1CCCN1C(=O)[C@H]1CCCN1C(=O)c1cc(F)cc(F)c1	-0.2	-1.2	2.0	nt	-0.8	nt
c1ccc(SCCN2CCc3ccccc3C2)cc1	-0.3	4.8	0.2	8.8	0.6	-0.6
Clc1ccccc1N/N=C/c1ccc2c(c1)OCO2	-0.8	9.5	4.4	-12.3	2.3	4.3*
COC(=O)c1cc(NC(=O)NC2CCCCN(Cc3ccc(Cl)cc3)C2=O)cc(C(=O)OC)c1 (stereo not drawn)	-1.1	-0.4	-3.3	nt	-1.5	nt
COc1ccc2nc(C)cc(SCC(NC(C)=O)C(=O)OC(C)C)c2c1 (stereo not drawn)	-0.6	-0.5	-0.6	4.0	0.4	4.6*
Cc1cccc(NC(=O)c2ccc(C)c(S(=O)(=O)N3CCOCC3)c2)n1	-1.0	-2.7	1.0	nt	0.8	2.9
O=C(Nc1ccc2[nH]ncc2c1)c1ccccc1	-0.4	7.4	2.5	3.4	1.0	2.3
SMILES	ssDAF12 agonist	hgDAF12 agonist	hcDAF12 agonist	PolyA inhibitor	DAX1 inh-1	DAX1 inh-2
CCOc1ccccc1-c1cc(NC)ncn1	-0.5	-1.9	-1.6	nt	0.0	nt
COC(=O)c1cc2c(c3c4cc(C)ccc4n(S(=O)(=O)c4ccc(C)cc4)c13)C(=O)N(Cc1ccccc1OC)C2	-1.3	-0.6	-0.3	nt	-0.2	nt
Cc1cc(C(=O)OCC(=O)c2cccs2)ccc1[N+](=O)[O-]	-1.2	-0.6	1.1	nt	-1.9	0.1
c1coc(CSc2ncnc3c2oc2ccccc23)c1	0.2	5.0	2.7	-18.6	0.3	5.7*
O=C(CCNC(=O)c1ccccc1Cl)Nc1ccc(Br)c(C(F)(F)F)c1	19.4*	-0.1	0.0	5.0	0.3	0.3
CCOc1cc(/C=N/O)ccc1OCc1ccc(C)cc1	-1.6	1.9	0.0	-40.4	0.5	-0.2
O=C(COC(=O)c1n[nH]c2ccccc12)Nc1ccc(Cl)cc1[N+](=O)[O-]	0.3	-0.3	1.6	-28.4	-0.2	0.1
Oc1ccc(-c2csc(Nc3ccccn3)n2)c(O)c1	0.7	9.4	3.8	-16.3	1.3	4.6*
Nc1c(C(=O)OCC(=O)Nc2ccccc2Br)[nH]c(=O)[nH]c1=O	-0.6	1.9	-1.1	nt	-0.4	1.0
O=Cc1cn(CC(=O)N2CCOCC2)c2ccccc12	-0.7	0.0	0.4	26.2	0.0	0.2
CC1CCN(C(=O)COC(=O)c2c[nH]c3ccccc23)CC1	0.8	3.9	1.5	nt	2.8	0.8
Cc1ccc(NC(=O)Nc2ccccc2CC[N+](=O)[O-])cc1	-0.2	5.8	5.8*	-9.0	0.0	nt
O=C(NCC1CCCO1)c1nn2c(C(F)(F)F)cc(-c3cccs3)nc2c1Cl (stereo not drawn)	0.9*	-1.6	0.0	4.3	0.1	-1.1
CN(C)c1ccc(P(=O)(Nc2ccccc2)N2CCOCC2)c(NC(=O)c2cccs2)c1 (stereo not drawn)	0.7	3.1	4.2	-12.9	-0.1	0.0
Cc1ncoc1C(=O)N1CCc2c([nH]c3ccccc23)C1C1CCCCC1 (stereo not drawn)	0.7	8.1	6.1*	-15.0	0.7	-0.6
COCCCNc1oc(/C=C/c2ccccc2)nc1C#N	0.3	11.7*	4.7	-10.4	2.5	2.8
CCCCc1nnn2c1C1c3cc(Br)ccc3CCN1C(=O)C2 (stereo not drawn)	-0.5	-0.7	-2.6	nt	-0.6	nt
CCc1nc(SCC(=O)Nc2cc(C)on2)c2c(C)c(C)sc2n1	-0.3	-1.4	-1.9	9.4	-0.2	5.7*
CCN(C(=O)CSc1ncccc1C(=O)Oc1cccc([N+](=O)[O-])c1)c1cccc(C)c1	-1.1	-2.8	-2.8	-12.4	0.2	-0.5
O=c1/c(=C/c2ccccn2)sc2n1CN(c1ccccc1)CN=2	-0.5	5.8	-0.7	2.7	0.0	0.4
COc1cc(C)c(CN2CCN(C(C)C(=O)NC(C)c3ccccc3)CC2)cc1OC (stereo not drawn)	-1.3	-1.4	-0.6	-5.3	-0.5	0.5
CCC(C)[C@H](NC(=O)N1CC(=O)Nc2ccccc21)C(=O)N[C@@H](C(=O)O)c1ccccc1 (stereo partly drawn)	-1.1	0.9	-0.3	4.4	0.0	-0.2
O=C(CSc1nnc(Cc2cc(=O)[nH]c(=O)[nH]2)n1-c1ccc(F)cc1)N1CCCCC1	-0.2	5.6	-0.5	-6.0	0.1	7.9*
Nc1ccc(-c2nc3ccc(N)cc3o2)cc1	-1.6	11.5*	-0.5	-6.0	2.2	3.6
COC(=O)C1=C(C(=O)OC)[C@@H]2N(Cc3ccccc3)c3ccccc3[C@@]23C[C@@H](C(=O)OC)N(C(=O)NC(C)(C)C)C3=N1	-1.1	-0.7	-1.1	-7.2	-0.2	-1.6
